Data as given in the supplement of paper PMC8975748.
Structures can show the parent of a compound that is named as a salt.

What follows are compounds tested on Saccharomyces cerevisiae BY4741 SeMeCo community (assay: z-score of subpopulation abundance vs DMSO median, subpopulation auxotrophic for H; higher = larger share of this subpopulation than in DMSO controls). Conditions: 10 µM; 24 h; SM minimal medium; subpopulation (auxotrophy): H.
Method: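 Fluorescent four-plasmid SeMeCo (self-establishing metabolically cooperating S. cerevisiae BY4741 community; plasmids pH-mRuby2, pL-mWasabi, pU-eCFP, pM-TagRFP657) was grown 24 h in minimal SM medium with each Selleck FDA-approved drug at 10 µM in 384-well plates. Cells were fixed and imaged by high-content confocal microscopy. For each auxotrophic subpopulation (and the prototroph), a z-score gives the deviation from the DMSO vehicle-control population median.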

SMILES | z-score of subpopulation abundance
NC[C@@H]1O[C@H](O[C@H]2[C@@H](O)[C@H](O[C@@H]3[C@@H](O)[C@H](N)C[C@H](N)[C@H]3O[C@H]3O[C@H](CO)[C@@H](O)[C@H](O)[C@H]3N)O[C@@H]2CO)[C@H](N)[C@@H](O)[C@@H]1O [Paromomycin Sulfate] | 0.2
Cc1ccc(O)c([C@H](CCN(C(C)C)C(C)C)c2ccccc2)c1 [Tolterodine tartrate] | -0.19
CN1C2CCCC1CC(NC(=O)c1nn(C)c3ccccc13)C2 (stereo not given) [Granisetron HCl] | 1.08
Nc1ccc(S(=O)(=O)Nc2ccccn2)cc1 [Sulfapyridine] | -0.9
NC12CC3CC(CC(C3)C1)C2 [Amantadine] | 0.12
CC(C)(C)CC(C)(C)c1ccc(OCCOCC[N+](C)(C)Cc2ccccc2)cc1 [Benzethonium Chloride] | 0.3
O=C(O)c1cc(-c2ccc(F)cc2F)ccc1O [Diflunisal] | -1.33
CO[C@H]1C[C@@H]2CC[C@@H](C)[C@@](O)(O2)C(=O)C(=O)N2CCCC[C@H]2C(=O)O[C@H]([C@H](C)C[C@@H]2CC[C@@H](OCCO)[C@H](OC)C2)CC(=O)[C@H](C)/C=C(\C)[C@@H](O)[C@@H](OC)C(=O)[C@H](C)C[C@H](C)/C=C/C=C/C=C/1C [Everolimus (RAD001)] | 15.9
CCCN[C@H]1CCc2nc(N)sc2C1 [Pramipexole 2HCl Monohydrate] | -0.51
C#CCN[C@@H]1CCc2ccccc21 [Rasagiline Mesylate] | 0.22
CC(C)[N+]1(C)[C@@H]2CC[C@H]1C[C@@H](OC(=O)C(CO)c1ccccc1)C2 (stereo not given in full) [Ipratropium Bromide] | -0.17
CCOc1cc(N)c([N+](=O)[O-])cc1C(=O)NC1CCN(CC2CC=CCC2)CC1 (stereo not given) [Cinitapride Hydrogen Tartrate] | -0.46
CCS(=O)(=O)CCn1c([N+](=O)[O-])cnc1C [Tinidazole] | -1.03
c1ccc2[nH]c(-c3cscn3)nc2c1 [Thiabendazole] | -0.52
CO[C@H]1C[C@@H]2CC[C@@H](C)[C@@](O)(O2)C(=O)C(=O)N2CCCC[C@H]2C(=O)O[C@H]([C@H](C)C[C@@H]2CC[C@H](n3cnnn3)[C@H](OC)C2)CC(=O)[C@H](C)/C=C(\C)[C@@H](O)[C@@H](OC)C(=O)[C@H](C)C[C@H](C)/C=C/C=C/C=C/1C [Zotarolimus(ABT-578)] | 14.4
CC1(C)S[C@@H]2[C@H](NC(=O)C(c3ccccc3)S(=O)(=O)O)C(=O)N2[C@H]1C(=O)O (stereo not given in full) [Sulbenicillin Sodium] | 1.2
O=C(CCCN1CCC(O)(c2ccc(Cl)cc2)CC1)c1ccc(F)cc1 [Haloperidol] | -0.68
O=C1CN(/N=C/c2ccc(-c3ccc([N+](=O)[O-])cc3)o2)C(=O)N1 [Dantrolene sodium] | 0.84
CC(C)Cc1ccc(C(C)C(=O)O)cc1 (stereo not given) [Ibuprofen Lysine] | -0.2
CO[C@@H]1[C@H](OC(=O)/C=C/C=C/C=C/C=C/C(=O)O)CC[C@]2(CO2)[C@H]1[C@@]1(C)O[C@@H]1CC=C(C)C [Fumagillin] | 1.11

SMILES | z-score of subpopulation abundance
O=C(O)CCC(=O)c1ccc(-c2ccccc2)cc1 [Fenbufen] | 0.71
CC[C@@H]1/C=C(\C)C[C@H](C)C[C@H](OC)[C@H]2O[C@@](O)(C(=O)C(=O)N3CCCC[C@H]3C(=O)O[C@H](/C(C)=C/[C@@H]3CC[C@H](Cl)[C@H](OC)C3)[C@H](C)[C@@H](O)CC1=O)[C@H](C)C[C@@H]2OC [Pimecrolimus] | 1.91
CCn1cc(C(=O)O)c(=O)c2cc(F)c(N3CCNCC3)cc21 [Norfloxacin] | 0.31
CCCCN1CCCC[C@H]1C(=O)Nc1c(C)cccc1C [Levobupivacaine HCl] | -0.68
COc1cccc(-c2c(C)n(Cc3c(F)cccc3C(F)(F)F)c(=O)n(C[C@H](NCCCC(=O)O)c3ccccc3)c2=O)c1F [Elagolix Sodium] | 1.38
C[C@@H](NCCCc1cccc(C(F)(F)F)c1)c1cccc2ccccc12 [Cinacalcet HCl] | 0.26
Cc1ccc(Sc2ccccc2N2CCNCC2)c(C)c1 | -0.02
CCN1CCN(C(=O)N[C@@H](C(=O)N[C@@H]2C(=O)N3[C@@H]2SC(C)(C)[C@@H]3C(=O)O)c2ccccc2)C(=O)C1=O [Piperacillin Sodium] | -0.01
O=C1Cc2cc(CCN3CCN(c4nsc5ccccc45)CC3)c(Cl)cc2N1 [Ziprasidone HCl] | 0.97
COC(=O)C1=C(C)NC(C)=C(C(=O)OC(C)C)C1c1cccc2nonc12 (stereo not given) [Isradipine] | -0.09
CCC[S+]([O-])c1ccc2[nH]c(NC(=O)OC)nc2c1 (stereo not given) [Albendazole Oxide] | -0.72
O=c1[nH]cnc2c1ncn2[C@@H]1O[C@H](CO)[C@@H](O)[C@H]1O [Isoprinosine] | 0.09
NC(=NCCCCCCN=C(N)N=C(N)Nc1ccc(Cl)cc1)N=C(N)Nc1ccc(Cl)cc1 [Chlorhexidine?2HCl] | 2.59
C=CC[N+]1([C@H]2C[C@H]3[C@@H]4CC[C@H]5C[C@H](O)[C@@H](N6CCOCC6)C[C@]5(C)[C@H]4CC[C@]3(C)[C@H]2OC(C)=O)CCCC1 [Rocuronium Bromide] | -0.21
NC(=O)N1c2ccccc2C=Cc2ccccc21 [Carbamazepine] | -0.43
CCCCCOc1ccc(-c2cc(-c3ccc(C(=O)N[C@H]4C[C@@H](O)[C@@H](O)NC(=O)[C@@H]5[C@@H](O)[C@@H](C)CN5C(=O)[C@H]([C@H](O)CC(N)=O)NC(=O)[C@H]([C@H](O)[C@@H](O)c5ccc(O)c(OS(=O)(=O)O)c5)NC(=O)[C@@H]5C[C@@H](O)CN5C(=O)[C@H]([C@@H](C)O)NC4=O)cc3)no2)cc1 [Micafungin Sodium] | 27.4
CCCCCCCCCC(=O)NC1C(Oc2c3cc4cc2Oc2ccc(cc2Cl)C(OC2OC(CO)C(O)C(O)C2NC(C)=O)C2NC(=O)C(NC(=O)C4NC(=O)C4NC(=O)C(Cc5ccc(c(Cl)c5)O3)NC(=O)C(N)c3ccc(O)c(c3)Oc3cc(O)cc4c3)c3ccc(O)c(c3)-c3c(OC4OC(CO)C(O)C(O)C4O)cc(O)cc3C(C(=O)O)NC2=O)OC(CO)C(O)C1O (stereo not given) [Teicoplanin] | 0.94
CCCCN1CCCCC1C(=O)Nc1c(C)cccc1C (stereo not given) [Bupivacaine HCl] | 0.67
CC1CCc2cc(F)cc3c(=O)c(C(=O)O)cn1c23 (stereo not given) [Flumequine] | -1
O=C(Cn1ccnc1[N+](=O)[O-])NCc1ccccc1 [Benznidazole] | -0.18
